# Only some compounds are listed: those with a hit (about 1.1% of all), similar ones and a draw of the others.
# PrPC surface inh = cell surface PrPC inhibition, primary TR-FRET screen; P04156; TR-FRET read-out; inhibition, % at 13.8 µM; 370,000 tested, 0.43% active; AID 720596; in the data active = inhibition above about 24%; also: 0% = median of the test wells and 100% = reference compound wells
# DUSP3 inh = DUSP3 (human) phosphatase inhibition; P51452; recombinant VHR phosphatase, pNPP absorbance; inhibition, % at 13.3 µM; 290,000 tested, 0.52% active; in the data active = inhibition above about 50%
# Target sequence (P51452 whole entry, looked up): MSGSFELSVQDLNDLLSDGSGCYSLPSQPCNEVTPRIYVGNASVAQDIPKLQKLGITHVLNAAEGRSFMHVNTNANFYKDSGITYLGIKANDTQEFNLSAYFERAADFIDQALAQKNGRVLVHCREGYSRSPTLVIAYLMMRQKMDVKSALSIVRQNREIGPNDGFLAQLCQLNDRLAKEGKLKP
# 3CLpro inhibitor = SARS-CoV 3CLpro protease inhibition; P0C6X7; recombinant SARS-CoV 3CLpro, quenched FRET peptide cleavage; inhibition, % at 6 µM; 290,000 tested, 0.14% active; in the data active = inhibition above about 12%
# BJeLR lethal = kills HRASV12-expressing BJeLR cells. BJeLR (HRASV12) viability, CellTiter-Glo ATP luminescence, 48 h. inhibition, % (concentration not given with the values). 300,000 tested, 0.17% active. AID 1554; in the data active = inhibition above about 50%
# Starred values were filed as active, the others as inactive; x = no result given.
SMILES,PrPC surface inh,DUSP3 inh,3CLpro inhibitor,BJeLR lethal
CCN(CC)c1ccc(/C=N/NC(=O)c2cccc(S(=O)(=O)N3CCOCC3)c2)c(O)c1,4,13,-4,54*
CCCCC(=O)Nc1c(-c2cccc(OC)c2)c(=O)c2ccccc2n1C,-5,58*,-1,2
COc1ccc(/C=C/C(=O)c2cc(F)ccc2OC(=O)c2ccccc2C)cc1OC,6,-7,3,77*
O=C(NCCn1ccc2ccccc21)C1CCCCC1,5,39,7,7
CC(C)[C@]12O[C@H]1[C@@H]1O[C@]13[C@]1(O[C@H]1C[C@H]1C4=C(CC[C@@]13C)C(=O)OC4)[C@@H]2O,x,12,0,68*
NS(=O)(=O)c1ccc(NC(=S)NC(=O)c2ccc3c(c2)OCO3)cc1,12,14,5,-2
CCOC(=O)/C(C#N)=C/Nc1cc(OC)ccc1OC,7,-12,-3,-21
CC1CCCCN1S(=O)(=O)c1cc2c(=O)nc3ccccn3c2cc1Cl (stereo unspecified),1,x,x,x
CN(C(=O)c1ccc(F)cc1)c1ccccc1C(=O)NCc1ccccc1,-7,10,2,-5
COc1cc(OC)cc(C(=O)N[C@H](C(=O)NC2CCCc3ccccc32)C(C)C)c1 (stereo partly specified),5,x,x,x
Cc1ccc(OCC(=O)N/N=C\c2c(C)[nH]n(-c3ccccc3)c2=O)c([N+](=O)[O-])c1,-2,56*,1,4
O=C(CCCCCCCCCCC(=O)NCc1cccnc1)NCc1cccnc1,12,32,-3,74*
COC(=O)[C@@H]1Cc2c([nH]c3ccccc23)C(C)(C)N1C(=O)CCl,6,-41,0,91*
CSc1nc2ccc3nc(NC(=O)c4cccs4)sc3c2s1,0,28,2,-2
COc1ccc(N/C=C/C(=O)c2ccc(OC)c(OC)c2)cc1,5,1,6,-1
O=Cc1coc2ccc3ccccc3c2c1=O,13,56*,1,-15
O=C(NCc1ccccc1)Nc1cccn(Cc2ccccc2)c1=O,10,-8,4,2
COc1cc(/C=N/NC(=O)c2cc3ccccc3[nH]2)ccc1O,-8,57*,-9,9
O=C(Nc1ccc(F)c(Cl)c1)C1CC(=O)n2c(nc3ccccc32)N1 (stereo unspecified),-1,53*,6,8
CCCCCCCSc1nsc(N)n1,7,57*,-1,1
COc1ccc(Cc2nc(-c3ccc(NC(=O)c4cccnc4)cc3)no2)cc1,1,-5,2,90*
CN(CC(=O)Nc1ccc(F)cc1)C(=O)Cn1cnc2ccc([N+](=O)[O-])cc2c1=O,-23,x,x,x
C=C(C)CSc1nc2c(c(=O)[nH]c(=O)n2C)n1Cc1ccccc1,14,18,x,0
COc1cc(C(=O)/C=C/c2cccnc2)c([N+](=O)[O-])cc1OC,-14,x,x,55*
O=C1OC(c2ccc(F)cc2)CC1CN1CCOCC1 (stereo unspecified),-6,x,x,x
SMILES,PrPC surface inh,DUSP3 inh,3CLpro inhibitor,BJeLR lethal
Nc1ccc(CC(N)c2csc(Nc3ncccn3)n2)cc1 (stereo unspecified),21,x,x,x
Oc1c(Cl)cc(Cl)cc1C=Nc1ccc(N2CCOCC2)cc1,-8,60*,1,-13
CCNC(=O)N(C)C[C@H]1N[C@@](CC)(C(=O)OC)[C@H]2C(=O)N(Cc3ccccc3)C(=O)[C@@H]12,-5,x,x,x
COc1ccccc1C(=O)N1CCN(S(=O)(=O)c2ccccc2)CC1,7,57*,4,-4
CC(C)c1onc(C(=O)N2CCN(C(c3ccccc3)c3ccccc3)CC2)c1[N+](=O)[O-],2,23,3,91*
Cc1nc(-c2ccc(S(=O)(=O)Nc3cccc(S(N)(=O)=O)c3)s2)cs1,3,14,-2,0
Cc1ccc(O)c(NC(=O)c2cc([N+](=O)[O-])ccc2Cl)c1,-35,52*,4,0
O=C(Nc1cccc(S(=O)(=O)NC2=NCCC2)c1)c1cc(-c2ccco2)nc2ccccc12,-7,52*,0,8
COc1ccc(C2C(C#N)=C(N)Oc3cc(N)ccc32)cc1 (stereo unspecified),-6,56*,3,-3
CC1(C(=O)NS(=O)(=O)Cc2ccccc2C(F)(F)F)CCN1C(=O)c1ccco1 (stereo unspecified),6,x,x,x
O=C(CCl)Nc1cccc2ncccc12,-2,26,3,7
Cc1ccc(C(=O)NC(C)c2ccc(C)c(C)c2)s1 (stereo unspecified),3,x,x,-4
CCc1c(-c2ccccc2Br)ncn1CCc1ccccc1OC,12,x,x,x

# From PubChem BioAssay
